Assay [1] has as its target T1, Mitogen-activated protein kinase kinase kinase 5 (Homo sapiens) (UniProt Q99683).
T1 sequence (whole entry): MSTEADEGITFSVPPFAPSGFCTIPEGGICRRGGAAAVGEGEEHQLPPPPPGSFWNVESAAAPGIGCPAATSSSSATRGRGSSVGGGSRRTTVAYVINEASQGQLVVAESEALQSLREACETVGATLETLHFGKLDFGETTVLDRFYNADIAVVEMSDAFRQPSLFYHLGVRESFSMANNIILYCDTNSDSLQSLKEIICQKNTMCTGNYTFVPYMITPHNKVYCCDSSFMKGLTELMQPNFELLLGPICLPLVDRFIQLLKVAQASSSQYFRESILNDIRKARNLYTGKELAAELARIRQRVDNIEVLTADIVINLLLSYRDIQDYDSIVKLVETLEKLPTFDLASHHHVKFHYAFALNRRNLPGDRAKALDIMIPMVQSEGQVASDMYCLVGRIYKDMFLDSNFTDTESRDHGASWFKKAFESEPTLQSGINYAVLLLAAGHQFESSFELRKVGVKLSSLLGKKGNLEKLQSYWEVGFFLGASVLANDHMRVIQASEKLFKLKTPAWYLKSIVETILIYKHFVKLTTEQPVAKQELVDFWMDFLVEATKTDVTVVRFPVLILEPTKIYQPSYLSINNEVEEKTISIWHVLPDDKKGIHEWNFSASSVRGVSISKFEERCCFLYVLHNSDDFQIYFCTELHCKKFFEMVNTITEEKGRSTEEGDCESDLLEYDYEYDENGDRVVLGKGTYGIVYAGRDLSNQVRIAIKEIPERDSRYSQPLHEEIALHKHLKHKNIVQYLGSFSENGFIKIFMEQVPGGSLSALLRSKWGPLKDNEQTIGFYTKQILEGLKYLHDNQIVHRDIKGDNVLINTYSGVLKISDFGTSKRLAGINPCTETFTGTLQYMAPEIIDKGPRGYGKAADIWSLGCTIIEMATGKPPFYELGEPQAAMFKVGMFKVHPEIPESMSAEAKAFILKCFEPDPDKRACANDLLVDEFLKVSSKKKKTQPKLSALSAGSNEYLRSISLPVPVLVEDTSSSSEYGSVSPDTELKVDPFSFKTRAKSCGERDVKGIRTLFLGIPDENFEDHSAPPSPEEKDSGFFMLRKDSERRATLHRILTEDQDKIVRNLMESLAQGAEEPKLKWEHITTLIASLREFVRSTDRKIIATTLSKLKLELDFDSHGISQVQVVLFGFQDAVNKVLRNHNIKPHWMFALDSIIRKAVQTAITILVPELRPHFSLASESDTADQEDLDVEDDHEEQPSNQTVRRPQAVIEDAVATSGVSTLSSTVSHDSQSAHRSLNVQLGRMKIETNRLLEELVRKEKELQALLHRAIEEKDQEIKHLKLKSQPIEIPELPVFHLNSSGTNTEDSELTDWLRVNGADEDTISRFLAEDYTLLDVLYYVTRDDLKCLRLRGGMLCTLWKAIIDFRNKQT
As to conditions: at 10 µM.

The target in assay [2] is Tyrosine-protein kinase ABL1 (Homo sapiens) (UniProt P00519). The following applies: at 1 µM.
The target is the same in assay [3]. The following applies: at 10 µM.
Assay [4] concerns the target Tyrosine-protein kinase ABL2 (Homo sapiens) (UniProt P42684). As to conditions: at 1 µM.
Assay [5] shares this target. The following applies: at 10 µM.
Assay [6] has as its target Aurora kinase B (Homo sapiens) (UniProt Q96GD4). As to conditions: at 1 µM.
Assay [7] shares this target. As to conditions: at 10 µM.
Assay [8] addresses T2, Aurora kinase C (Homo sapiens) (UniProt Q9UQB9).
T2 sequence (whole entry): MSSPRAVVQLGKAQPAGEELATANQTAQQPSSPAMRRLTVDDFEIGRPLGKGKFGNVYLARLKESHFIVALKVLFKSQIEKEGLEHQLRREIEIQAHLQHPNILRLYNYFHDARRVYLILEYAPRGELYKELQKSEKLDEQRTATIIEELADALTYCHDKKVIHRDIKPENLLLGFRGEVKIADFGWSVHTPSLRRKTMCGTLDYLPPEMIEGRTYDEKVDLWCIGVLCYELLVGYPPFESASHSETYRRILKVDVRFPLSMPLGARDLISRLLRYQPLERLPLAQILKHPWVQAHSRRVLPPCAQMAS
As to conditions: at 1 µM.

In assay [9] the target is T2, Aurora kinase C (Homo sapiens). As to conditions: at 10 µM.
For assay [10], the target named is Tyrosine-protein kinase receptor UFO (Homo sapiens) (UniProt P30530). As to conditions: at 10 µM.
The target of assay [11] is Tyrosine-protein kinase BTK (Homo sapiens) (UniProt Q06187). As to conditions: at 1 µM.
Assay [12] has the same target. The following applies: at 10 µM.
The target of assay [13] is Tyrosine-protein kinase Blk (Homo sapiens) (UniProt P51451). The following applies: at 10 µM.
Assay [14] has as its target T3, Aurora kinase A (Homo sapiens) (UniProt O14965).
T3 sequence (whole entry): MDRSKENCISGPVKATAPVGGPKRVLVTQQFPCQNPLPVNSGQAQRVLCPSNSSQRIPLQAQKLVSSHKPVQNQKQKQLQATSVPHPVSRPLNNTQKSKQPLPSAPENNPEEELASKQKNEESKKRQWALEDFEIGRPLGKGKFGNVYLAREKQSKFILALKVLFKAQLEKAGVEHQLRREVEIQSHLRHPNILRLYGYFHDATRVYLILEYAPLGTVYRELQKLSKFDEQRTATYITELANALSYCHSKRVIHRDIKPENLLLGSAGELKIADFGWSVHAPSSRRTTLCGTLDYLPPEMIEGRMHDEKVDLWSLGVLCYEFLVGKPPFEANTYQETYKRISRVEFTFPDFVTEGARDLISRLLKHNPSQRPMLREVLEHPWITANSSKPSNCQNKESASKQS
The following applies: at 1 µM.

For assay [15], the target named is T3, Aurora kinase A (Homo sapiens). As to conditions: at 10 µM.
Assay [16] has as its target Tyrosine-protein kinase receptor UFO (Homo sapiens) (UniProt P30530). The following applies: at 1 µM.
The target in assay [17] is Protein-tyrosine kinase 6 (Homo sapiens) (UniProt Q13882). The following applies: at 1 µM.
For assay [18] the target is unchanged. The following applies: at 10 µM.
Assay [19] has as its target Tyrosine-protein kinase Blk (Homo sapiens) (UniProt P51451). As to conditions: at 1 µM.

Chain of Tyrosine-protein kinase BTK (Homo sapiens) (Q06187 whole entry): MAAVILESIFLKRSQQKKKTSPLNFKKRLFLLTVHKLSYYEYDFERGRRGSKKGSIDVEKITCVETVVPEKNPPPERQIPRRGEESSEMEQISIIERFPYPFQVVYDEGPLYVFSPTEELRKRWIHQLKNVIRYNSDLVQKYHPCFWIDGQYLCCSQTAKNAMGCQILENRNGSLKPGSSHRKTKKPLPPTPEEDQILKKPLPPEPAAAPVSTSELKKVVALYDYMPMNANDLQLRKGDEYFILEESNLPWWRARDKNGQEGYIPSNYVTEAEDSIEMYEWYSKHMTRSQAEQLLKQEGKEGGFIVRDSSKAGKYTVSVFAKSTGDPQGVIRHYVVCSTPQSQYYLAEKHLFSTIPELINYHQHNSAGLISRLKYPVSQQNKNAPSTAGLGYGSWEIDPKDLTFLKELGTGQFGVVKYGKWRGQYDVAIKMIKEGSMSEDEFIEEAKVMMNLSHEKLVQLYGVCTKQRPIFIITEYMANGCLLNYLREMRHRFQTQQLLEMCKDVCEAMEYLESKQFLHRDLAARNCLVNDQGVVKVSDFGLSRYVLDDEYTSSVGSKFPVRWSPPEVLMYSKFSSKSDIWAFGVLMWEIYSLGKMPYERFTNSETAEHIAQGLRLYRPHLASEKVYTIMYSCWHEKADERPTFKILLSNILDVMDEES
Chain of Protein-tyrosine kinase 6 (Homo sapiens) (Q13882 whole entry, looked up): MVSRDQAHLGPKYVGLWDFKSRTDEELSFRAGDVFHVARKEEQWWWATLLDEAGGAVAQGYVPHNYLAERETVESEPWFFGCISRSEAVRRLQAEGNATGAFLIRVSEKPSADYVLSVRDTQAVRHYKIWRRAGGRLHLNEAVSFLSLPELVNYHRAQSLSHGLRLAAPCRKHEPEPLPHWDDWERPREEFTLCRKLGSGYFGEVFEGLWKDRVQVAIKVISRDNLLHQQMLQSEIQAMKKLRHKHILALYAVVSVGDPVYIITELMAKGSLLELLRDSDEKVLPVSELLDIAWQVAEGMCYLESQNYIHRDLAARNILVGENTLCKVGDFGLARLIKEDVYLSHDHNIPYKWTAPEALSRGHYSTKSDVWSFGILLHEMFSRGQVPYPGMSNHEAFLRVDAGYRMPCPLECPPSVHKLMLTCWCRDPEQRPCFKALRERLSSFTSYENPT
Chain of Aurora kinase B (Homo sapiens) (Q96GD4 whole entry): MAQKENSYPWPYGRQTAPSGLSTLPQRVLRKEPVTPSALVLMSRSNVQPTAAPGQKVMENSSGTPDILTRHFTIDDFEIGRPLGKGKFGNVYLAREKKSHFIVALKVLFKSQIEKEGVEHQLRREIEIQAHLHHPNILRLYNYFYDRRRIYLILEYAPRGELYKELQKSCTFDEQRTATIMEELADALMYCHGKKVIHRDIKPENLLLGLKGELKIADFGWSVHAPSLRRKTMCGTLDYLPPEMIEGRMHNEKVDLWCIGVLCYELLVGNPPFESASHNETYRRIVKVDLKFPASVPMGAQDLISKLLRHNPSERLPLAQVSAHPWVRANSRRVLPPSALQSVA
Chain of Tyrosine-protein kinase Blk (Homo sapiens) (P51451 2-505 limits assumed): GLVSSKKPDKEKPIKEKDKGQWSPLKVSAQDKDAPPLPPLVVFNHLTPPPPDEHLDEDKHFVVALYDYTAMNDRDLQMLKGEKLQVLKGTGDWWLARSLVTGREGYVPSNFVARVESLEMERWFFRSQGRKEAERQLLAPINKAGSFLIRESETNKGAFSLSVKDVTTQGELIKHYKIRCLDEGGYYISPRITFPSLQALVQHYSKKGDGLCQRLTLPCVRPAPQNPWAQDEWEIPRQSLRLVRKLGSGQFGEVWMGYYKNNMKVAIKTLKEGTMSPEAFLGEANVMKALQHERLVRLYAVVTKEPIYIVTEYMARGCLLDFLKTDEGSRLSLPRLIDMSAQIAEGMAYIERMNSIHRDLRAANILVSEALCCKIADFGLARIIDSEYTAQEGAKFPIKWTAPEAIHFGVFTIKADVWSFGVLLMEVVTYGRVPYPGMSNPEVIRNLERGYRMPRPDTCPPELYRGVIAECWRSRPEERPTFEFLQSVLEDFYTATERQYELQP
Chain of Tyrosine-protein kinase ABL2 (Homo sapiens) (P42684 whole entry): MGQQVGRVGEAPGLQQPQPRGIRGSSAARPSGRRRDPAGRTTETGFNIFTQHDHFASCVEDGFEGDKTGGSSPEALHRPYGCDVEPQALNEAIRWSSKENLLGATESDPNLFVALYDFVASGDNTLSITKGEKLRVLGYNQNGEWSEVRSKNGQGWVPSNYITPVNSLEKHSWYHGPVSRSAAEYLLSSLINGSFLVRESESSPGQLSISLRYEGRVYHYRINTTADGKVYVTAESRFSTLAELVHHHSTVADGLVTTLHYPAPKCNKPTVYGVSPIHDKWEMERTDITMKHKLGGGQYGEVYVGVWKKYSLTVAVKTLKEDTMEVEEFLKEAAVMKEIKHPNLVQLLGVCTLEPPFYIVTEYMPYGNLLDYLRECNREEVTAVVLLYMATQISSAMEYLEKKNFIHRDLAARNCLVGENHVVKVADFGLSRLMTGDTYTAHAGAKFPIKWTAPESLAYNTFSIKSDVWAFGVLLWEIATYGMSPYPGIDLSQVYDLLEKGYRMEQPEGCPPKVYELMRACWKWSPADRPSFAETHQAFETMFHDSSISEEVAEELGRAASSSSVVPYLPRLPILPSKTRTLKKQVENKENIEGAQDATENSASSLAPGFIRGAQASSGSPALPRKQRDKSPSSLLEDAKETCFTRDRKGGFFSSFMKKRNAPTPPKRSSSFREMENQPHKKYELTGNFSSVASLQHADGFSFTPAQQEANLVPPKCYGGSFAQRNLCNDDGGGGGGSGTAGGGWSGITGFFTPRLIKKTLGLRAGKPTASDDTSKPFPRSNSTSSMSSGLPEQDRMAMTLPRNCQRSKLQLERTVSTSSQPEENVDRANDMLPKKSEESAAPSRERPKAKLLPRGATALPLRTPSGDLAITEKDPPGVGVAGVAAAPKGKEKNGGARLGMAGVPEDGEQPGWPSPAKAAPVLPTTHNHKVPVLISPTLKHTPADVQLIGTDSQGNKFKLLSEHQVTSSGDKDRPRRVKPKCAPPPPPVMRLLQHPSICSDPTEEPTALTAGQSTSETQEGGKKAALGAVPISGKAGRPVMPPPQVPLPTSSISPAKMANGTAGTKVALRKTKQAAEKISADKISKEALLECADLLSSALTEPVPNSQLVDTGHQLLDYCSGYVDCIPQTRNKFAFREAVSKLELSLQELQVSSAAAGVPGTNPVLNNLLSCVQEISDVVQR
Chain of Tyrosine-protein kinase receptor UFO (Homo sapiens) (P30530 whole entry): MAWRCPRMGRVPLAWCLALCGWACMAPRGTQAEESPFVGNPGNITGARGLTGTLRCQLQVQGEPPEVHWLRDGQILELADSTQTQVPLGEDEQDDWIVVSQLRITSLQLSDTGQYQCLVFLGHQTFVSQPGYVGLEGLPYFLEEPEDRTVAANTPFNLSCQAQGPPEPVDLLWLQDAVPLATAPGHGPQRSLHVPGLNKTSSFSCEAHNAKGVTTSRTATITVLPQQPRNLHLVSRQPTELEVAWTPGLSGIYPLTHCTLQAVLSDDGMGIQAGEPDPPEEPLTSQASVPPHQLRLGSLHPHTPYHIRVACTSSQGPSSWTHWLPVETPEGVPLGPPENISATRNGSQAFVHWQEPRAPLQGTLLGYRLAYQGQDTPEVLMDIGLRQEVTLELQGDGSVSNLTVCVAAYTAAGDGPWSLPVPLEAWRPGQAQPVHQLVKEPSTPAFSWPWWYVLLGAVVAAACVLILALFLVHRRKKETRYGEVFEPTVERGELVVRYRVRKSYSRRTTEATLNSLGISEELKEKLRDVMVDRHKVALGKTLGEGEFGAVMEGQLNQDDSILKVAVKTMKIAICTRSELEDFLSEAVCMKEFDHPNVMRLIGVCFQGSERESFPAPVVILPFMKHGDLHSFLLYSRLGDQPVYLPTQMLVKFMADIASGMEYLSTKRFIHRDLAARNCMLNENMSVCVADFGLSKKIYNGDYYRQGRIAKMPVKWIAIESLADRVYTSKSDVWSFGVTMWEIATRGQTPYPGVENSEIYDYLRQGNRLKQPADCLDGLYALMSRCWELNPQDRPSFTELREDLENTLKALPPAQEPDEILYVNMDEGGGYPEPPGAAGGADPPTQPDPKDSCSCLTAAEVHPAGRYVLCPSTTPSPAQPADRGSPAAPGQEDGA

Turning to `O=C1C(Cl)=C(N2C(=O)CCC2=O)C(=O)c2ccccc21`, the residual activity in [1] was determined as 91%; in [2], 92%; in [3], 66%; in assay [4], 97%; in assay [5], 83%; in assay [6], 73%. Further, the residual activity in assay [7] was determined as 36%; in [8] it was 67%; in assay [9], 62%; in [10], 80%; in assay [11], 91%; in [12], 95%. Further, the residual activity in assay [13] turned out to be 95%.
`COc1ccc(Cl)cc1NC(=O)Nc1cc(C)nc2ccccc12`: the residual activity was found to be 87% in assay [2]; 145% in assay [3]; 89% in [14]; 136% in assay [15]; 98% in assay [16]; 88% in [10]. Besides, the residual activity in assay [13] was found to be 78%.
In the case of `O=S(=O)(c1cccc2cnccc12)N1CCCNCC1`, the residual activity in assay [5] is 80%; in [9], 59%.
On to `O=C1Cc2c([nH]c3ccc([N+](=O)[O-])cc23)-c2ccccc2N1`, for which the residual activity in assay [1] amounted to 105%; in assay [2], 47%; in [4], 81%; in [5], 76%; in [15] it was 105%; in assay [6] it was 48%. Moreover, the residual activity amounted to 22% in [7]; 111% in [17]; 107% in assay [18]; 29% in assay [19]; 33% in assay [13].
With `CCN1/C(=C/C(C)=O)Sc2ccc(OC)cc21`, the residual activity amounted to 79% in [3]; 81% in assay [5]; 122% in [7]; 77% in [16]; 75% in assay [10].
On to `CCOc1nc(NC(=O)Cc2cc(OC)ccc2OC)cc(N)c1C#N`, for which the residual activity worked out at 78% in assay [8]; 60% in assay [17]; 50% in [18]; 81% in assay [11]; 78% in assay [12].
Turning to `O=C1Cc2c([nH]c3ccc(Br)cc23)-c2ccccc2N1`, the residual activity in assay [2] came out at 64%; in [3] it was 39%; in assay [4], 76%; in assay [5], 45%; in assay [14], 97%; in [15], 66%. Moreover, the residual activity in assay [6] came out at 69%; in assay [7], 15%; in [8], 76%; in assay [9], 71%; in assay [17] it was 95%; in [18] it was 72%.
Consider `Nc1nccc(-c2c(-c3ccc(F)cc3)ncn2C2CCNCC2)n1`, for which the residual activity stood at 65% in [5], 72% in [7], 78% in [9] and 30% in assay [18].
For `CCOC(=O)c1c(C)[nH]c(/C=C2\C(=O)Nc3ccccc32)c1C`, the residual activity in assay [6] worked out at 74%; in [7], 61%; in [16], 84%; in assay [10] it was 81%; in assay [19] it was 89%; in assay [13], 57%.
With `O=c1c(-c2ccc(F)cc2)c(-c2ccncc2)[nH]n1-c1ccc(Cl)cc1`, the residual activity in [1] amounted to 119%; in assay [3] it was 68%; in assay [5], 53%; in assay [17], 59%; in assay [18], 7%; in [19], 101%. Moreover, the residual activity in [13] worked out at 74%.
Regarding `CC(C)[C@H](CO)Nc1nc(Nc2cc(N)cc(Cl)c2)c2ncn(C(C)C)c2n1`, the residual activity in [2] is 75%; in [3] it was 15%; in [4] it was 62%; in assay [5] it was 8%; in assay [14], 70%; in [15], 47%. Moreover, the residual activity in assay [6] turned out to be 14%; in assay [7], 2%; in [8], 91%; in assay [9], 52%; in assay [16] it was 80%; in [10] it was 20%. In addition, the residual activity in assay [17] turned out to be 96%; in assay [18] it was 83%; in assay [11], 48%; in assay [12] it was 5%.
